36 compounds from PubChem BioAssay (NCI) can be followed below.

About 83,000 compounds went through this panel and 20% of them were active in at least one assay; those are over-represented in the sample as a whole.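 Activity criterion: percent growth below 10, measured after cells in 96-well plates were exposed to a single compound concentration for 48 hours.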 Active and inactive are the calls of the source.

The test system of this assay is MDA-MB-435 melanoma. As to the kind of experiment: NCI-60 one-dose screen, 48 h (100 = growth as untreated, 0 = no growth, -100 = all killed). The following applies: 10 µM unless noted.
Regarding `COc1cccc([C@H]2c3[nH]c4ccccc4c3C[C@H]3C(=O)N(CCCCCCC(=O)NO)CC(=O)N23)c1`, the growth is 61.2% (inactive).

Consider `Clc1ccc(CNc2c3ccccc3nc3ccccc23)cc1`, for which the growth was 60.7% (inactive).

For `COC(=O)c1c2c(c(C)[n+]([O-])c1C)C(=O)C=C(NCc1ccc(Br)cc1)C2=O`, the growth was -92.8% (active).

Regarding `COc1ccc(C/C(C)=C(/c2ccc(OCCN3CCCCC3)cc2)c2ccc(OC(=O)NCc3ccccc3)cc2)cc1`, the growth was -95.4% (active).

Turning to `O=C1c2cccc(NCCN=Cc3cc(O)ccc3O)c2C(=O)c2c(NCCN=Cc3cc(O)ccc3O)cccc21`, the growth was -5.74% (active).

Turning to `CS(=O)(=O)c1cccc(-c2c(-c3cccc(OS(N)(=O)=O)c3)nc3sccn23)c1`, the growth is 102% (inactive).

With `CCCCC[C@@H]1Cc2cc(O)c(C(=O)O)c3c2[C@H](C[C@]2(OC[C@@H](CC(=O)[C@@](C)(CC)C(=O)OC)[C@@H]2C)O3)O1`, the growth was 117% (inactive).

Turning to `Cc1ccc(Cl)cc1Nc1nc(C(F)(F)F)ccc1C(=O)N/N=C/c1cccnc1`, the growth was 39.5% (inactive).

As for `CCCC(O)Cn1ncc(C(=O)OCC)c1NC(=O)NCc1ccccc1F` (stereo unspecified), the growth was 103% (inactive).

With `COc1ccc(-c2nc(/C=C3\SC(=NCc4ccccc4)NC3=O)c3ccccn23)cc1`, the growth was -4.34% (active).

For the compound `COc1cccc(NC(=O)Cn2cc(CN3CCN(c4ccnc5cc(Cl)ccc45)CC3)nn2)c1`, the growth is 96.7% (inactive).

On to `CO[C@H]1/C=C(/C)CCC[C@H](C)[C@H](O)[C@@H](C)C(=O)C(C)(C)[C@@H](O)CC(=O)O[C@@H]1/C(C)=C/c1csc(C)n1`, for which the growth is -34.8% (active).

With `CC(C)n1cnc2c(=S)nc[nH]c21`, the growth is 94.9% (inactive).

As to `COC(C(=O)[C@@H](O)[C@@H](C)O)[C@@H]1Cc2cc3cc(O[C@H]4C[C@@H](O[C@H]5C[C@@H](O)[C@H](O)C(C)O5)[C@H](O)C(C)O4)cc(O)c3c(O)c2C(=O)[C@H]1O[C@H]1C[C@@H](O[C@H]2C[C@@H](O[C@H]3C[C@@H](OC)[C@H](O)C(C)O3)[C@@H](O)C(C)O2)[C@H](O)C(C)O1` (stereo partly specified), the growth was 44.8% (inactive).

For `Cc1cccnc1NC(=S)Nc1ncccc1C`, the growth is 83.9% (inactive).

In the case of `NC(=O)c1c(NC(=O)c2ccccc2)sc2c1CCC(=O)C2`, the growth was 8.22% (active).

As to `CCCC(=O)NC(c1ccc2c(c1)OCO2)c1ccc2cccnc2c1O` (stereo unspecified), the growth was 26.9% (inactive).

Turning to `CCCCNc1ccc(C#N)c(OCCN(CC)CC)c1`, the growth is 104% (inactive).

`Cc1ccccc1NC(=O)c1sc2nc(C)c(C(=O)/C=C/c3ccccc3)cc2c1N`: the growth was -22.7% (active).

As to `COc1ccc(C(=O)Nc2ncc(Cc3ccc(F)cc3)s2)cc1`, the growth was 2.51% (active).

For the compound `COC(=O)c1c2c(c[n+]([O-])c1C)C(=O)C(NCc1ccccc1)=CC2=O`, the growth is -93.7% (active).

In the case of `Cn1ccc2c3c(ccc21)CC3=O`, the growth is 106% (inactive).

Take `COc1ccc2c3c([nH]c2c1)C(=O)c1nc(C)ccc1C3=O`: the growth is -76.2% (active).

As to `COC(=O)c1c2c(c(C)[n+]([O-])c1C)C(=O)C=C(NCc1ccc(OC)cc1)C2=O`, the growth is -91.6% (active).

For `O=C1Nc2ccccc2[C@]12CC(c1ccccc1)=NN2`, the growth was -1.7% (active).

As for `CCOc1nc(-c2ccccc2)cc2c(O)c(C(=O)NN)[nH]c(=O)c12`, the growth was 113% (inactive).

On to `CCN(CC)C(=S)SC(SC(=S)N(CC)CC)C(=O)c1nnn(-c2ccc([N+](=O)[O-])cc2)c1C`, for which the growth was 101% (inactive).

In the case of `CCOC(=O)/C=C1\S/C(=N\Nc2cc(=O)[nH]c3ccc(Cl)cc23)N(c2ccccc2)C1=O`, the growth was 96.3% (inactive).

For `CCCc1cc(NC)nc(S(=O)(=O)CC)n1`, the growth was 104% (inactive).

Turning to `O=C(N/N=C/c1ccc(F)cc1)c1ccc(C(F)(F)F)nc1Nc1cccc(C(F)(F)F)c1`, the growth was 24.8% (inactive).

Turning to `CCn1c(SCC(=O)c2ccc(Br)cc2)nnc1-c1ccncc1`, the growth is 102% (inactive).

Consider `COC(=O)c1cc(-c2ccccc2)[nH]c1N/N=C/c1c(Cl)cccc1Cl`, for which the growth is -26.9% (active).

Consider `O=C(Nc1nn(-c2ccc(Cl)cc2Cl)nc1-c1ccccc1)c1ccccc1`, for which the growth is 95.3% (inactive).

For `CC(=O)N(N=Nc1ccccc1)c1cccc2ccccc12`, the growth was 97.8% (inactive).

`C#COc1cccc(Nc2ncnc3ncc(NC(=O)CCl)cc23)c1`: the growth is 17.1% [6.25 µM] (inactive).

As for `COc1cc(CNS(=O)(=O)c2ccc(C)cc2)ccc1OCc1cn(-c2ccc(Br)cc2)nn1`, the growth is 101% (inactive).
